Assay outcomes as filed in PubChem.
These entries were drawn from the full list.
aSyn UTR act – Activators working through SNCA 5'UTR binding (MLPCN) | alpha-synuclein 5'UTR reporter, activators screen | 300,000 tested, 7.1% active | AID 1814 | activity score, % (tested at 7.5 µM), hits read low; in the data active means activity score below about -60%
Numbers without * were called inactive.

SMILES | aSyn UTR act
CCC(Oc1ccccc1)C(=O)N1CCC(C(N)=O)CC1 (configuration not stated) | -71.1*
Cn1c(-c2ccccc2)cnc1SCC(=O)N1CCCCC1 | 82.8
CCSc1nnc2ccc(-c3ccc(OC)c(OC)c3)nn12 | 61.7
CN1C(=O)/C(=C2\SC(N3CCCCCC3)=NC2=O)c2ccccc21 | -153.2*
CC(C)c1ccc(OCc2ccc(C(=O)N(C)C)o2)cc1 | -171.2*
CC(NC(=O)c1sc2ccccc2c1Cl)C1CCCO1 (configuration not stated) | -65.4*
CCCCc1noc2c1/C(=N\O)CC(c1ccccc1)C2 (configuration not stated) | -77.5*
COc1cc(C=O)ccc1OCCOc1ccccc1[N+](=O)[O-] | -102.6*
CCC1(c2ccccc2)NC(=S)N(c2ccc(C)cc2)N1 (configuration not stated) | -85.4*
COc1ccc(Nc2nc(CC(C)=O)ns2)cc1 | -109.0*
CCOC(=O)c1ccc(NC(=O)Nc2ccon2)cc1 | 64.2
CCC(=O)Nc1cccc(-c2cn3ccccc3n2)c1 | -89.3*
COc1ccccc1NC(=O)Nc1ccc(-n2ccc(C(F)(F)F)n2)cc1 | -211.5*
O=C(NC(=S)Nc1cccnc1Cl)c1ccc(Cl)cc1 | -153.9*
CC1=CCC(COC(=O)Nc2ccccc2)CC1 (configuration not stated) | -138.9*
COc1ccccc1/C=C/C(=O)c1ccc(NC(C)=O)cc1 | -204.6*
Cc1ccccc1OCC(=O)Nc1nc2ccccc2[nH]1 | -111.2*
CN1CCN(c2ccc(-c3cccc(NC(=O)COc4ccccc4)c3)nn2)CC1 | -70.1*
CCC(C)NC(=O)c1cc(CC(C)C)on1 (configuration not stated) | -68.3*
CCCCC(=O)Nc1nc2c(s1)COc1ccccc1-2 | -107.0*
CCCc1ccc(-c2cc(C(=O)NN3CCOCC3)c3ccccc3n2)cc1 | -93.0*
O=c1oc2cc(OCc3ccc([N+](=O)[O-])cc3)ccc2c2c1CCCC2 | -65.4*
O=C(NCC(=O)N1CCCCCC1)c1ccc(Cl)cc1 | -65.4*
CCC(C)(C)C(=O)Nc1nnc(CCc2ccccc2)s1 | -141.1*
O=[N+]([O-])c1cccc(N/N=C/c2ccc(N3CCOCC3)cc2)c1 | -225.0*
SMILES | aSyn UTR act
O=C(O)c1cccc2c1-c1ccccc1/C2=N\Nc1ccccc1 | -82.9*
COc1ccc(Nc2nc3ccccc3n2C)cc1 | -101.4*
COc1ccc(OC)c2nc(-c3cccnc3)ccc12 | -67.4*
Oc1[nH]c2ccccc2c1N=Nc1ccccc1 | -123.0*
CCOC(=O)c1cnc(-n2nc(C)cc2C)nc1NNc1nc(-c2ccccc2)cc(-c2ccccc2)n1 | 81.7
Cc1ccc(NC(=O)c2cc3ccccc3cc2O)cc1 | -179.4*
COc1ccc(C(=O)NNC(=S)NC(=O)C(C)(C)C)cc1 | 59.7
Cc1cc(C)cc(N(CC(=O)Nc2ccc(-c3nc4ccc(C)cc4s3)cc2)S(C)(=O)=O)c1 | -99.7*
CC(=O)Nc1ccc(NC(=O)Nc2cccc(Cl)c2)cc1 | -79.2*
Cc1ccc(-c2csc(N=C(N)N)n2)c(C)c1 | -94.2*
Cc1ccc(O)c(NC(=O)CCC2CCCCC2)c1 | -152.0*
CC(=O)c1ccc(NC(=O)c2ccc([N+](=O)[O-])o2)cc1 | -355.4*
O=C(Nc1nc(=O)c2ccccc2s1)c1ccc(F)cc1 | -264.2*
Cc1cc(C)nc(N/N=C/c2cccc(Cl)c2)n1 | -93.4*
Cc1cc2c([nH]c3ccccc32)c2c1OC(C)(C)C=C2 | -204.0*
O=C(NC(=S)Nc1ccc(Cl)cc1)c1ccccc1 | -177.0*
COc1ccc(-c2oc3cc(OC)c(O)c(OC)c3c(=O)c2OC)cc1O | 65.0
Cc1ccc(-n2c(C)nc3c(cnn3-c3ccc(C)c(C)c3)c2=O)cc1C | -100.7*
COc1ccc(-c2nnc(SCCc3ccccc3)n2N)cc1 | -82.5*
CN(C)c1ccc(NC(=O)c2ccc(N3CCOCC3)nc2)cc1 | -62.3*
Cc1cc(/C=C2\SC(=S)NC2=O)c(C)n1-c1ccc(O)cc1 | -67.6*
Oc1c(CN2CCN(c3ccccn3)CC2)cc(Cl)c2cccnc12 | 92.4
c1ccc(-c2csc(Nc3ccccn3)n2)cc1 | -107.3*
CCOC(=O)Nc1nnc(-c2ccc(OC)cc2)s1 | -65.3*
O=C(Nc1ccc(Cl)cc1Cl)c1ccc2c(=O)n3c(nc2c1)CCC3 | -159.3*
SMILES | aSyn UTR act
O=c1n(-c2ccc(Br)cc2)cnn1-c1ncccc1[N+](=O)[O-] | -101.1*
CCCCCc1ccc(-c2ccc(OC)cc2)nc1 | -122.7*
CCCCc1nc2cc(C(=O)N3CCCCC3C(=O)OC)ccc2o1 (configuration not stated) | -98.2*
Cc1ccc(CNc2ccc3c(c2)OCO3)cc1 | -131.1*
[O-][n+]1c2c(nc3c1-c1ccccc1C3O)CCCC2 (configuration not stated) | -76.9*
Cc1csc(NC(=O)c2ccc(Br)s2)n1 | -101.9*
[O-]/C(=C(\C(=S)Nc1ccc(Cl)cc1)[n+]1ccccc1)c1ccc(OC(F)F)cc1 | -78.8*
Cc1[nH]c2ccccc2c1-c1nc2ccccc2[nH]c1=O | -62.8*
O=C(CSc1ccc(-c2ccco2)nn1)c1ccccc1 | -87.8*
CCOC(=O)N/N=C(\C)c1cccs1 | -67.2*
Cc1ccc2c(CN(C)Cc3cccc(F)c3)cc(=O)oc2c1 | -123.6*
CC(C)c1ccc(NC(=O)N2CCOCC2)cc1 | -107.4*
O=c1c(C=NCCN2CCNCC2)c(-c2ccccc2)[nH]n1-c1ccc([N+](=O)[O-])cc1 | -93.9*
Cc1ccc(-c2cc(C(=O)NCc3ccco3)no2)cc1 | -154.0*
CC(=O)c1ccc(NC(=O)C(C)NCc2ccccc2Cl)cc1 (configuration not stated) | -78.2*
C/C(=N\Nc1nc(C)cc(-c2ccccc2)n1)c1cccc(N)c1 | -64.4*
Cc1ccc(NC(=O)c2ccc3nc(N4CCOCC4)sc3c2)c(Cl)c1 | -67.5*
C(=N\Nc1nc2ccccc2[nH]1)/c1cccc2nccnc12 | 67.3
Cc1ccc(C(=O)NCCn2cc(SCC(=O)Nc3cc(C)on3)c3ccccc32)cc1 | -77.7*
CCOC(=O)c1c(C)[nH]c(C=Nc2ccc(OC)cc2)c1O | -95.5*
COc1ccc(C(=O)CC(=O)C(=O)Nc2ccc(C)c(C)c2)cc1 | -63.4*
O=C1N=C(N2CCOCC2)SC1=C1CCCCC1 | -85.2*
Oc1sc(C=Nc2ccccc2)c2ccccc12 | -254.0*
O=C(COC(=O)/C=C/c1ccccc1[N+](=O)[O-])NC1CCS(=O)(=O)C1 (configuration not stated) | -108.2*
O=C(Nc1ccc(Cl)cc1)Nc1cccc2nsnc12 | -125.8*
SMILES | aSyn UTR act
Fc1ccc(-c2cnn3c(-c4ccncc4)ccnc23)cc1 | -69.4*
CS(=O)(=O)Nc1ccc(C(=O)NCCC2=CCCCC2)cc1 | -109.3*
CCN(CC)c1ccc(-n2cc3c(=O)n(C)c(=O)n(C)c3c2)cc1 | -118.1*
O=C1c2ccccc2C(=O)c2c1ncn2-c1ccccc1 | 70.3
COc1ccc2c(c1)CC/C2=N\OC(=O)c1ccccc1OC | -65.1*
CC(C)(C)c1cc(Cl)c(O)c(NC(=S)NC(=O)c2cccnc2)c1 | 79.6
O=C(Nc1ccc(O)c(-c2nc3ccccc3s2)c1)C1=COCCO1 | -77.7*
CCCCN1CCc2c1nc1ccc(Br)cc1c2N | -65.2*
Cc1ccc(NC(=O)C2OCCc3ccccc32)cc1 (configuration not stated) | -132.8*
NNC(=O)c1ccc(COc2ccc3ccccc3c2)cc1 | -75.8*
Cc1ccc(S(=O)(=O)Nc2ccccc2-c2ccccc2)cc1 | 54.0
C#CC(=O)N(c1cccc(OC)c1)C(C(=O)NC1CCCC1)c1cccs1 (configuration not stated) | 92.3
Cc1ccc(C(=O)Nc2ccc(N3CCN(C)CC3)cc2)cc1 | -88.2*
